Screens (PubChem)
Autofluor 339: intrinsic fluorescence of library compounds, ex339/em460 – biochemical, MLSMR library, data from DPM-DC assay, artefact control, profiling panel; fluorescence fold increase at 10 µM; compound autofluorescence, ex339/em460 nm, NADH buffer; stronger effect = higher value; 1 = no-compound wells, NADH background; 65,000 tested, 5.5% active;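 active means at 10 µM, mean starting fluorescence two-fold or more over control wells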;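 further: signal is the first read of a kinetic run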
DPM-DC inhibit: blocks S. pneumoniae diphosphomevalonate decarboxylase. 65,000 tested, 0.49% active. AID 556. calls only at 10 µM. purified DPM-DC, PK/LDH coupled NADH fluorescence;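 active means the 320 compounds with the highest percent inhibition in the single-dose primary screen, excluding strongly autofluorescent ones, cut at about 32% in these data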;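 further: kinetic rate of NADH fluorescence loss reporting ADP formed by the decarboxylase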
NADH coupling: inhibition of NAD/NADH coupling enzymes, library profiling; 65,000 tested, 0.02% active; IC50, µM (doses to about 10 µM), for the others: top-dose inhibition; coupled PK/LDH NADH assays, four targets;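 active means single-dose screening hits from any of four coupled enzyme assays that gave an IC50 when retested across doses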;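 further: the DPM-DC format reads NADH fluorescence rather than 340 nm absorbance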
MK inhibit: inhibitors of Streptococcus pneumoniae mevalonate kinase; AID 555; 65,000 tested, 0.48% active; inhibition, % at 10 µM; purified MK, PK/LDH-coupled NADH absorbance 340 nm;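 active means ranked among the strongest by inhibition in the single 10 µM screen, a fixed top-ranked set picked for dose follow-up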
PMK inhibit: blocks S. pneumoniae phosphomevalonate kinase; purified PMK, PK/LDH-coupled NADH absorbance 340 nm; inhibition, % at 10 µM; 65,000 tested, 0.49% active;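 active means top-ranked compounds by inhibition in the single 10 µM screen, taking a fixed number of the strongest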;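 further: 0% = full reaction with DMSO carrier and 100% = background rate without enzyme reaction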
* marks the source's active call; other numbers are inactive results; i = inactive; . = not tested or not shown; + = active, no number. A selection: hits, their analogues and other compounds. The true share with any hit is near 6.6%.

SMILES	Autofluor 339	DPM-DC inhibit	NADH coupling	MK inhibit	PMK inhibit
CCc1cc(=O)oc2cc(C)c(CN3CCCC3)c(O)c12	1.1	i	1%	0	4
Cc1cc(C)n(-c2nc(NCC3CCCO3)c3c4c(sc3n2)COC(C)(C)C4)n1 (stereo unspecified)	3.7*	.	8%	7	9
Cc1ccc(OCCNC(=O)c2ccccc2N)cc1	2.1*	.	2%	4	0
COc1ccccc1N1CCN(S(=O)(=O)c2cnc[nH]2)CC1	1.1	i	4%	6	7
Cc1ccc(-n2sc3ccccc3c2=O)cc1S(=O)(=O)N1CCCCC1	1.2	+	70%	100*	20
COc1ccc(C2CC(c3ccc(Cl)cc3)n3nc(N)nc3N2)cc1 (stereo unspecified)	1.4	i	10%	6	20
COc1ccc(-c2ccc(-c3noc(-c4ccc(OC)c(OC)c4)n3)c(OC)n2)cc1	3.9*	.	15%	14	15
O=c1[nH]c2cc3c(cc2cc1CN(CC1CCCO1)S(=O)(=O)c1ccc(Cl)cc1)OCCO3 (stereo unspecified)	2.6*	i	7%	9	8
CC1(c2ccccc2)NC(=O)N(CC(=O)Nc2cccc(C#N)c2)C1=O (stereo unspecified)	1.3	i	16%	12	6
COc1ccc(C2C(C(N)=O)=C(C)Nc3nc(-c4ccccc4Cl)nn32)c(OC)c1 (stereo unspecified)	1.1	i	1%	3	0
O=c1nc2c(-c3ccccc3F)n[nH]n2c2ccccc12	5.1*	.	1%	2	0
CC1(c2ccc(Cl)cc2)NC(=O)N(CC(=O)N2CCCC2)C1=O (stereo unspecified)	1.1	i	5%	7	8
CCCCSc1c(C)c2cc3c(cc2[nH]c1=O)OCO3	1.7	i	14%	11	11
CC(C)CCSc1nnc(Cn2c(=O)sc3ccccc32)n1C	1.1	i	1%	2	0
CN1CCN(Cc2nc3c(c(=O)n(C)c(=O)n3C)n2Cc2ccccc2Cl)CC1	1	i	2%	5	2
Cn1c(C(=O)N2CCN(C(=O)c3ccco3)CC2)cc2c(=O)n3ccccc3nc21	3.4*	.	3%	2	3
O=C(CCCc1cccs1)N1CCN(S(=O)(=O)c2ccccc2Br)CC1	1.1	i	5%	4	11
O=C1CC(c2cccs2)Cc2nc(NCC3CCCO3)ncc21 (stereo unspecified)	1.1	i	6%	11	7
CCc1cc(/C(Cc2ccc3ccccc3n2)=N\O)c(O)cc1O	0.48	+	20%	0	5
CCOC(=O)CCSc1nnc(-c2cccnc2)n1-c1ccccc1OC	1.1	i	5%	7	7
Cc1cccc(-n2ncc(C#N)c2N)c1	1	i	2%	8	4
Cc1sc(NC(=O)CSc2nnc(C)c(=O)[nH]2)c(C#N)c1C	1	i	4%	0	13
CCOC(=O)c1c(NC(=O)c2ccn(CC)n2)sc2c1CCCC2	2.7*	.	13%	4	0
Cc1oc2c(CN3CCCC3)c(O)ccc2c(=O)c1-c1ccc(Br)cc1	3.8*	.	10%	7	12
COC(=O)Cn1nnc(-c2cccc(OC)c2)n1	1	i	5%	8	8
SMILES	Autofluor 339	DPM-DC inhibit	NADH coupling	MK inhibit	PMK inhibit
COc1ccc(NC(=O)c2cccc(Cn3cc(Br)cn3)c2)cn1	1.1	i	1%	3	0
COc1ccc(-n2nc3cc(C)c(NC(=O)c4cccnc4)cc3n2)cc1	3.3*	i	14%	8	10
CCOC(=O)c1cnc2sc3c(n2c1=O)CCCC3	5*	.	9%	3	15
CCN(CC)CCCN1C(=O)C(O)=C(C(=O)c2ccc(C)o2)C1c1ccco1 (stereo unspecified)	1.1	i	3%	8	0
COc1cc(OC)cc(C(=O)Nc2ccc(-c3nc4ccccc4o3)cc2)c1	2.2*	.	1%	2	0
COc1ccc(OC)c2c(C)cc(N3CCCN(C)CC3)nc12	2.2*	.	1%	1	0
Cc1ccc(CN2CCSc3ccc(C(=O)N4CCN(c5ncccn5)CC4)cc32)cc1	4.9*	.	3%	2	3
CCOC(=O)CSc1nc(N)c(C#N)c(-c2ccc(OC)cc2)c1C#N	1.1	i	7%	13	7
Cc1cc(C)c2c(=O)n(CC(=O)N3CCC(Cc4ccccc4)CC3)sc2n1	1.2	+	12%	19	7
Cc1cc(N2CCC(N(C)C3CCCC3)CC2)nc2cc(O)ccc12	2.2*	.	6%	5	7
Cc1nn(Cc2ccc(Cl)cc2Cl)c(C)c1NC(=O)c1nc2n(n1)C(C(F)F)CC(C)N2 (stereo unspecified)	1.2	i	4%	4	9
Cc1cccc(NC(=O)CCc2ccc(C)o2)c1	1.2	i	5%	9	6
Clc1ccc(-c2nnc3sc(-c4ccc(Br)o4)nn23)c(Cl)c1	1.8	i	7%	10	10
Cc1cccc2cc(CN(CCN3CCCC3)C(=O)NC3CCCCC3)c(=O)[nH]c12	1.2	i	4%	3	30*
Cc1cc(C)n2nc3ccccc3c2n1	2	i	4%	2	10
O=C1CN(C(=O)CCCc2c[nH]c3ccccc23)c2ccccc2N1	1.1	i	2%	1	6
CC(=O)CCn1c(=O)n(CCC(C)=O)c(=O)n(CCC(C)=O)c1=O	1.1	i	1%	3	0
Cc1c(C)c2cc(Cl)c(O)c(CN3CCN(C)CC3)c2oc1=O	2.3*	.	4%	2	5
COC(=O)c1[nH]c2ccc(Cl)cc2c1NC(=O)CCN1CCOCC1	2.1*	+	19%	11	13
Cc1cc2nc(-c3ccc(SCC(=O)N4CCOCC4)nc3)[nH]c2cc1C	2.2*	.	5%	7	3
Cn1nnc(NC(=O)C(c2ccccc2)c2ccccc2)n1	1.1	i	4%	4	7
O=C(CSC1=NCCS1)Nc1ccnc2ccccc12	1.1	i	4%	7	5
Fc1cccc(CN2CCCCCCC2)c1	1.1	i	1%	3	0
Cc1c(Cl)cccc1NC(=O)CCN1CCCC(C)C1 (stereo unspecified)	1.1	i	0%	0	0
O=C(O)CC(c1ccc(Cl)cc1)n1cccc1 (stereo unspecified)	1.1	i	4%	3	9
Cc1ccnc(NC(=O)COc2ccc3oc4c(c3c2)CCCC4)c1	1.1	i	1%	2	2
CCN(CC)c1nc2ccccc2nc1C(C#N)C(=O)NCCCOC (stereo unspecified)	2.4*	i	8%	5	1
CCCN1CCN(CCCNC(=O)Cn2nc(-c3ccccc3)ccc2=O)CC1	1.1	i	11%	7	27*
